Assay outcomes: PubChem, Broad Institute
The entries come from a sample that favours hits as a whole.
Tg IFNy HTS – blocks Toxoplasma gondii growth in the presence of IFN-gamma; Toxoplasma gondii growth in IFN-gamma-treated host cells; hits give low values; activity change, negative = inhibition, % (no concentration beside the values); 69,000 tested, 3.8% active; in the data active = activity change below about -70%, passing the limit was not always enough;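 also: host cells are HeLa cells infected with Toxoplasma gondii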
Large screens that a line does not name were inactive.

CCc1cc(=O)oc2cc(OCC=C(C)C)ccc12	none
Cc1ccc(CSC2=Nc3ccccc3C3=NC(CCC(=O)NCc4ccc5c(c4)OCO5)C(=O)N23)c(C)c1 (configuration not stated)	none
CN(Cc1cc(-c2ccccc2)no1)Cc1cccc2nonc12	none
CCCc1ccc(C(=O)N2CCCn3nnc(Cn4ccnc4)c3C2)cc1	none
CC(C)Oc1ccc(C(=O)N[C@H](CNC(=O)CN(C)C)Cc2ccc(-c3cn4cccc([C@H](C)O)c4n3)cc2)cc1Cl	Tg IFNy HTS -80
Cc1oc(-c2ccccc2)nc1Cn1nnc(C(=O)Nc2ccc(Br)cc2)c1C	none
Cc1cc(CN2CC3C[C@@H](O)CN3C[C@@H]2C)c(C)n1-c1ccc2c(c1)OCO2 (some centres not stated)	none
O=C1CN(c2ncnc3c2CCNC3)CCN1Cc1ccc2c(c1)OCO2	none
N#CCCN(Cc1cccs1)S(=O)(=O)c1ccc2c(c1)CCO2	Tg IFNy HTS -91
CN1CCCCC1Cn1ccnc1-c1ccccc1OCCO (configuration not stated)	none
CCOc1cccc(C2c3[nH]c4ccccc4c3CCN2C(=O)c2cc3ccccc3[nH]2)c1 (configuration not stated)	none
C[C@@H]1CN([C@H](C)CO)C(=O)c2cc(NS(=O)(=O)c3ccc(Cl)cc3)ccc2O[C@@H](C)CCCCO[C@@H]1CN(C)Cc1ccncc1	Tg IFNy HTS -112
COCCN1CCn2cc(CNC(=O)c3cnn(C)c3)nc2C1	none
CCCC(=O)N1CCc2c([nH]c3ccccc23)C1c1cccc(OCC)c1 (configuration not stated)	none
CC(NC(=O)c1cc(-c2ccc(F)cc2)no1)c1nc2ccccc2n1C(C)C (configuration not stated)	none
CC(C)CN1C(=O)CCc2cc(NS(=O)(=O)c3ccccc3Br)ccc21	none
CC(C)CN(C)C(=O)c1ncn2c1CN(CC(=O)N(C)C)S(=O)(=O)c1ccccc1-2	none
Cc1ccccc1NC(=O)CN1C(=O)CCc2cc(S(=O)(=O)N3CCCC3)ccc21	none
C=CCn1c(=O)c(C(=O)NCc2cccc(OC)c2)c(O)c2ccccc21	none
O=C1NCC(c2ccccc2)Oc2ccccc21 (configuration not stated)	none
Cc1ccc(S(=O)(=O)N(C)C[C@@H]2Oc3cc(C#CC4CCCC4)ccc3S(=O)(=O)N([C@@H](C)CO)C[C@@H]2C)cc1	Tg IFNy HTS -114
CNC(=O)c1ccc(CNC(=O)c2[nH]c3ccc(C)cc3c2C)o1	Tg IFNy HTS -107.7
Cc1cc(Cn2ccnc2-c2ccc(C(=O)O)cc2)no1	none
COc1ccc2c(c1)c(C(O)CN1CCCC(O)(c3ccc(F)cc3)CC1)c(C)n2C (configuration not stated)	none
CN(C)C(=O)n1c(C(=O)C2CC2)cc2c1c1ccccc1n2CC1CC1	none
CCC(=O)NCc1ccccc1-c1ccccc1CO	none
Nc1cccc2nc3ccccc3cc12	Tg IFNy HTS -99
CC(=O)Nc1cccc2c(C(=O)N3CCC(N4CCCCC4)CC3)ccnc12	none
CS(=O)(=O)N(Cc1ccco1)CC(O)CON=C1c2ccccc2-c2ccccc21 (configuration not stated)	none
CCOC(=O)C1CCN(C(=O)CCNc2c(C)nc3cnccn23)CC1	none
COc1nccc(-c2c(-c3ccc(F)cc3)ncn2C2CCC(O)CC2)n1 (configuration not stated)	Tg IFNy HTS -79
Cc1ccccc1CN1C[C@@H]2c3nc(N4CCCC(C)C4)ncc3CS(=O)(=O)[C@H]2C1 (some centres not stated)	Tg IFNy HTS -86
Cc1ccc(N2CCCC2=O)cc1S(=O)(=O)Nc1ccc2c(c1)CC(=O)N2	none
N[C@@H]1CC[C@@H](NC(=O)c2ncccc2O)C1	none
Cc1n[nH]c(C)c1CN1CCC(N2CCCC(C(=O)N3CCCC3)C2)CC1 (configuration not stated)	none
CNC1CCC2(CC1)CN(S(=O)(=O)c1cn(C)cn1)Cc1ccccc1O2 (configuration not stated)	none
O=C(O)c1cc2ccccc2s1	Tg IFNy HTS -71
Cc1nc(CCNC(=O)C2CCN(C(=O)c3ccc(Br)cc3)CC2)cs1	none
COc1cccc(-c2ccc3cc(C(=O)CCN4CCOCC4)c(-c4cocn4)n3c2)c1	none
CC(C)O.CC(C)O.CC(C)O.[In]	none
COc1ccccc1C(=O)N1CCC2(CC1)Nc1ccc(C)c(C)c1-n1cccc12	none
COC(=O)[C@@H]1C[C@@H](NC(=O)c2c(-n3cccc3)sc(C)c2C)CN1C	none
CN(CC1(CO)CCOCC1)c1nc(C2CCCC2)nc2c1CNC2	none
Cn1ncc2c(Sc3ccc(Cl)cc3)ncnc21	none
C[C@@H]1CN([C@@H](C)CO)C(=O)c2cc(NC(=O)Nc3ccc4c(c3)OCO4)ccc2O[C@@H](C)CCCCO[C@@H]1CN(C)S(=O)(=O)c1ccccc1	none
Cc1nccn1CCNC(=O)c1ccc(OC2CCN(S(C)(=O)=O)CC2)c(Cl)c1	none
COc1ccc(C2CN=NC23CSc2ccccc2C3=O)cc1 (configuration not stated)	Tg IFNy HTS -82
CCc1oc2c(Cl)cc(-n3cnnc3)cc2c1C	Tg IFNy HTS -85
COc1ccc(C(=O)N2CCc3onc(COCC4CC4)c3C2)cc1	none
COc1ccc(CCNC(=O)C2=C(C)C(=O)OC23CCN(S(=O)(=O)c2cccs2)CC3)cc1OC	none
Cc1ccc(CN2CC[C@@H]3OCCN(C(=O)c4cccnc4)[C@@H]3C2)s1	none
CC(C)N1C[C@H]2CN(Cc3nccs3)CCC[C@@]2(C(=O)O)C1	none
Cc1noc(C)c1CN1CCCC2(CCN(S(=O)(=O)c3cccc(F)c3)C2)C1 (configuration not stated)	none
